Data on seven sequences can be found in the supplement of paper PMC6555819.

Common to all, as to assay: PBM binding z-score (relative to random genomic background probes); higher = stronger binding; sequences stand for … in GC…GCGATTGACAGCGTAGAATGAAGG
In test [1] the test system is FXR:RXRa (NR concentration 270 nM, RXRa partner concentration 90 nM). In outline:
(§1)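 Binding buffer was PBS pH 7.4 with 2% milk, 0.02% Triton X-100, 1 mM DTT, 0.2 mg/mL BSA and 0.4 mg/ml salmon testes DNA. In it, ligand-free nuclear receptor dimers were incubated 1 h on custom Agilent 4×180K protein-binding microarrays carrying double-stranded probes. Antibodies against each partner (one per run) detected binding, and z-scores were calculated against random background probes after regression normalization of scanned fluorescence.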

Test [2] relates to LXRa:RXRa (NR concentration 270 nM, RXRa partner concentration 90 nM). The procedure, abridged: as §1
For test [3], the system named is LXRa homodimer (NR concentration 270 nM). The procedure, abridged:
as §1

For test [4], the system named is LXRb:RXRa (NR concentration 270 nM, RXRa partner concentration 90 nM). The procedure, abridged:
as §1

For test [5], the system named is LXRb homodimer (NR concentration 270 nM). The procedure, abridged: as §1
In test [6] the test system is PPARa:RXRa (NR concentration 270 nM, RXRa partner concentration 90 nM). In outline: as §1
Test [7] deals with PPARg:RXRa (NR concentration 180 nM, RXRa partner concentration 90 nM). In outline:
as §1

Test [8] relates to PPARg:RXRa 270nM:90nM, anti-RXR (NR concentration 270 nM, RXRa partner concentration 90 nM). In outline: as §1
The subject of test [9] is PPARg:RXRa 30nM:10nM, anti-RXR (NR concentration 30 nM, RXRa partner concentration 10 nM). In outline:
as §1

Test [10] concerns PPARg:RXRa 90nM:30nM, anti-RXR (NR concentration 90 nM, RXRa partner concentration 30 nM). In outline: as §1
In test [11] the test system is PPARg:RXRa DBDmut IVT, anti-RXR (DBD mutation: RXRa K156A/R161A, NR concentration 270 nM, RXRa partner concentration 90 nM). In outline: as §1
In test [12] the test system is PPARg:RXRa IVT, anti-PPARg (NR concentration 270 nM, RXRa partner concentration 90 nM). The procedure, abridged: as §1
In test [13] the test system is PPARg DBDmut:RXRa IVT, anti-PPARg (DBD mutation: PPARg1 K132A/R137A, NR concentration 270 nM, RXRa partner concentration 90 nM). In outline:
as §1

Test [14] concerns PPARg DBDmut IVT, anti-PPARg (DBD mutation: PPARg1 K132A/R137A, NR concentration 270 nM). The procedure, abridged: as §1
Test [15] deals with PPARg homodimer (NR concentration 180 nM). The procedure, abridged:
as §1

The test system of test [16] is PXR:RXRa (NR concentration 270 nM, RXRa partner concentration 90 nM). In outline:
as §1

For test [17], the system named is PXR homodimer (NR concentration 270 nM). In outline: as §1
In test [18] the test system is RARa:RXR (NR concentration 270 nM, RXRa partner concentration 90 nM). In outline: as §1
The subject of test [19] is RARa homodimer (NR concentration 270 nM). In outline: as §1
In test [20] the test system is RARb:RXRa (NR concentration 270 nM, RXRa partner concentration 90 nM). The procedure, abridged:
as §1

As to AATACAGGGTCACTAGGCCAAAGTAGGTACGAAT, the PBM binding z-score worked out at 6.51 in [1]; 4.99 in test [2]; 1.08 in [3]; 4 in [4]; 1.01 in [5]; 6.26 in test [6]. Further, the PBM binding z-score amounted to 8.6 in test [7]; 6.83 in test [8]; 4.18 in test [9]; 6.09 in test [10]; 4.25 in test [11]; 6.12 in test [12]. Also, the PBM binding z-score in test [13] amounted to 1.52; in test [14], 1.47; in test [15], 2.51; in test [16] it was 3.27; in test [17], 0.193; in test [18], 4.17. Also, the PBM binding z-score in test [19] was 0.959; in test [20] it was 4.31.
As for ATCTCTAGGTAACCAAGTTCAGTTAATGCCGAAC, the PBM binding z-score was 0.988 in test [1]; 1.26 in test [2]; 1.38 in test [3]; 1.11 in test [4]; 0.875 in [5]; 1.31 in [6]. Moreover, the PBM binding z-score in [7] stood at 0.806; in [8] it was 1.1; in test [9], 0.448; in test [10], 0.659; in test [11], 3.71; in [12], 3.16. For the same sequence, the PBM binding z-score in [13] is 2.02; in [14], 1.26; in test [15] it was 1.12; in [16], 2.19; in [17], 2.39; in test [18], 1.24. The PBM binding z-score in test [19] is 1.3; in [20], 1.18.
Consider ACAGACAGGTGATAAAGGTAACTCAGGCTATCAT, for which the PBM binding z-score in test [1] is -0.11; in test [2], -0.0181; in test [3], -0.44; in [4] it was 0.128; in test [5] it was -0.23; in [6], 0.763. The PBM binding z-score was 1.15 in test [7]; 1.47 in test [8]; 0.377 in [9]; 1.35 in [10]; -0.135 in test [11]; 0.46 in test [12]. In addition, the PBM binding z-score was -0.885 in [13]; -0.537 in test [14]; 0.207 in test [15]; -0.0528 in test [16]; 0.0239 in test [17]; 0.267 in test [18]. Besides, the PBM binding z-score was -0.124 in [19] and 0.423 in [20].
With TTGCCAAGGTGAGCTGAGGTCGTTGATCCAACTC, the PBM binding z-score was 1.5 in [1]; 0.918 in [2]; -0.266 in [3]; 0.415 in test [4]; -1.74 in test [5]; 1.46 in test [6]. Moreover, the PBM binding z-score in test [7] is -0.358; in test [8], 0.302; in test [9], -0.768; in test [10] it was -0.564; in test [11], 0.582; in test [12], 1.28. In addition, the PBM binding z-score in test [13] is -1.28; in test [14], -1.13; in [15] it was -0.789; in [16], 4.61; in test [17], 0.057; in test [18], 1.33. In addition, the PBM binding z-score in test [19] is -0.704; in test [20], 1.73.
With TCAGACAGGTGAAGGGAACTCAGGTACGCAGTCG, the PBM binding z-score in test [1] worked out at 0.945; in [2] it was 0.772; in test [3], 0.0804; in [4], 0.859; in test [5], 0.193; in test [6], 1.25. Moreover, the PBM binding z-score is 0.602 in test [7]; 2.23 in test [8]; 3.93 in [9]; 2.93 in test [10]; 2.87 in [11]; 0.387 in test [12]. The PBM binding z-score was -0.0761 in test [13]; -0.559 in test [14]; 0.811 in test [15]; 0.733 in test [16]; 0.499 in test [17]; 0.697 in [18]. Moreover, the PBM binding z-score in test [19] was 0.593; in test [20] it was 1.04.
As for GCGACTGGGGCAGAGCAGGTTACCATAAGGTTGG, the PBM binding z-score in test [1] was 0.158; in test [2] it was -0.389; in test [3], -0.79; in [4], -0.197; in [5] it was -1.19; in test [6] it was 0.462. Moreover, the PBM binding z-score in [7] is 0.564; in test [8] it was 0.0587; in [9] it was -1.01; in test [10], -0.178; in [11], 3.52; in [12] it was 2.22. In addition, the PBM binding z-score in test [13] is -0.693; in [14] it was -0.694; in test [15] it was -0.578; in test [16] it was -0.201; in [17] it was -0.162; in [18] it was -0.103. Besides, the PBM binding z-score in [19] is -0.568; in test [20], 0.569.
Turning to AGAACGAGAGCACGCTGAGTTGATAGCAGAGTAG, the PBM binding z-score in [1] is -0.802; in test [2] it was -0.854; in test [3], -0.51; in test [4] it was -0.91; in [5] it was -1.27; in test [6], -0.425. In addition, the PBM binding z-score in test [7] was 0.523; in test [8], -0.601; in [9] it was -0.701; in [10], -0.842; in [11], 0.0563; in test [12], -0.2. The PBM binding z-score is -0.0826 in test [13]; -0.875 in [14]; -0.952 in test [15]; -0.515 in test [16]; -0.415 in test [17]; -0.666 in [18]. Also, the PBM binding z-score in test [19] was -1.23; in test [20], -0.39.
